# Source: the supplement of paper PMC11417369
# In all, about 25,000 sequences were measured (“ln(normalized median fluorescence intensity)”: median about 7.1, highest 2% from about 10 on). Only a selection was taken, and the highest values are over-represented in it overall.
# Tested on: PfSIP2 AP2 domain 1 (GST-tagged)
# Test: gcPBM binding intensity (ln(normalized median fluorescence intensity)); higher = stronger DNA binding
# Procedure, shortened: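 Binding intensity is defined as the maximum Masliner-normalised natural-log median intensity across replicate spots for either probe orientation. It was measured on an Agilent 4 × 180k array of primer-extended double-stranded 36-bp intergenic genomic probes and negative controls, to which GST-tagged P. falciparum DNA-binding domains made in E. coli were applied for 1 h in 1× PBS with 1% milk, 0.2 mg/ml BSA, 0.5% salmon testes DNA and 0.03% Triton X-100. Detection was by Alexa488 anti-GST antibody and scanning at 488 nm.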
row,Sequence,gcPBM binding intensity (ln)
1,TGTGTGTGTATATGTGTGCACATATAAAATAGAAGA [GTGCAC_site9714],8.95
2,ATATATATATGTTAGGTGCATATATATTTTGTGGAT [GTGCAC_site9964],9.6
3,TTATTTATTCTATGTGCATGTTATTTTTTTTTTTCG [TGCATGCA_site262],7.6
4,AAAAATAAAACAATTACACACATAATTTTATTTTTA [CACACA_site928],6.86
5,TATATATATTTAAGGTGTACATAAATAACAAAATAT [XGTACX_site2641],7.47
6,ATATTATATATATAGGTGCGAGTATTTTATAAATAT [GTGCAC_site9889],9.06
7,TACTTTTATATAGAAAGTACATACAATTCATAGAAT [XGTACX_site2182],6.98
8,ATTATACACGCGCGCACACACAACAAAAAAAAAAAA [CACACA_site7630],7.59
9,ATTATATATAATATAGTGCATGTAAAAAATAAAACA,10
10,GACATATTCCCCCCCACACACACACCCACATACATA [CACACA_site2302],9.81
11,ATATATATTAAAAATAGTACATATAATAAAAATCAT [XGTACX_site4265],7.11
12,AAAAAAAATGATAATATACACACTTATGGGAGAGCG [CACACA_site2516],6.97
13,TTCTATTTGTAAAATTGTACAAAATAAATAACAAAA [XGTACX_site1007],7.04
14,AAAAAGGAAATAATAACACACATTAATAATTATAAA [CACACA_site3401],6.67
15,ATATAAATTGGCAATAGTACATAAAGGCATAGAAAG [XGTACX_site2674],7.31
16,ATAATTCCATAAAATAGACACACGAATGTATAATAT [CACACA_site477],7
17,TTAAATACTAAAAAGTGTACACATACATAAAAAATT [XGTACX_site6261],7.32
18,TTTTTCATATGACACACACACAAAAATAATGTGGAA [CACACA_site7692],6.99
19,ATATATTCCATAAAGGTGCTGTTAACGTGTCAACGT [GTGCAC_site9402],7.84
20,ACCCATTGCTCACGTGCACACATAGAAAAATAATTC [CACACA_site4389],10.1
21,TACAACAATTTTTGCACACACCAAAACATAAAATAA [CACACA_site4964],7.52
22,AATACATATTCAAAGGTGCAAAATAAAAATATACAT [GTGCAC_site9743],11
23,TACTGTATTATAATTATGATTGACGAAATTAAAAAT [GTGCAC_negctrl_site358],6.91

row,Sequence,gcPBM binding intensity (ln)
1,TATTTCAAAATATGGGTGCAGTTCTTCATGATATAT [GTGCAC_site9658],10.7
2,AAAATATAAAATAATGCACACATAAACAAAAAATCA [CACACA_site8382],7.33
3,CAAACAATTAAACAAACACACATATACAAGTATATA [CACACA_site8639],7
4,ATAACATTCATATTCACACAAAAATATACTACATAG [CACACA_site4529],7.09
5,TTCTATGCATTTATAGTGCATGTAAAATATAAGATA [GTGCAC_site9466],10.9
6,CAAATATGTCTTATTCGTACACATATATATATATAT [XGTACX_site8817],9.64
7,TTTTTTAGATTACATAAATATAAATATAAATATATA [GTGCAC_negctrl_site459],6.68
8,TACACCCATAGACACACACACACGCATAAAAAAAAA [CACACA_site8428],7.55
9,CGATTTTTTAAGTTTGTGCACTTAAAAACTATAACA,9.78
10,TATGTAATAAATAGTACACACACACCGATATATATA [CACACA_site8389],7.46
11,TTCTTGTTCCTGAAAGTGCATATAACAAAAATAACA [GTGCAC_site9635],9.52
12,ATATATCATGCCAAGGGTACAAATGTGTAGTTGAAA [XGTACX_site2820],7.16
13,TAAAAAAAATCATTCACACATATATGAAAAAAAAAA [CACACA_site5546],6.72
14,AATAGGTGCCTTTTTTCACACACATGTCAACTAAAT [CACACA_site8846],9.34
15,TTTTATTTCTTTGCACCATTTTAAATACAAACAAAT [CACACA_negctrl_site1553],10.7
16,TGTAATATATGTATTGCACACCTATAACCATTATTT [CACACA_site8422],7.17
17,ATTATCCATCAAAAGGTGCAAATTTTTAATTATAAA [GTGCAC_site9932],11.1
18,TTAATGTTTGAAAGAGTGCACATAACAAAAAAAAAA [GTGCAC_site9623],11.1
19,GAAAATATTAAATGAAGTACAATATTTATGTTACTT [XGTACX_site8737],6.71
20,TTAATATAATTAAAATGTACTTATTTGTAAACATTA [XGTACX_site6313],6.78
21,TATAAATATCTGTATGCACACATTTTTTTTGGAAAA [CACACA_site4734],8.04
22,AAAAGACATTTTTTTTTATAAATACACACGTACGTG [TGCATGCA_negctrl_site281],6.95
23,ACATATGAATATAATACACACTTGTATTATTAATAT [CACACA_site8546],6.85

row,Sequence,gcPBM binding intensity (ln)
1,TAAATATATATATGTGTGCACTTCTTCATTTTAATA [GTGCAC_site9537],9.97
2,ATTATATACATATATGCACACAAAAAAATATATATT [CACACA_site8508],7.28
3,ATGAAATATTTATTTGTGCACTTAATTTGTTGGAAA,10.4
4,AAAAGTCTCTTTTTAGTGCACATTTTATTTAAATAT,10.2
5,AAAAAAAAAAAAGAAAAATATATATATAAATAAATA [GTGCAC_negctrl_site569],6.98
6,TACGTTATATACAACTGTACTTGGATAATTATTAAC [XGTACX_site5614],7.13
7,TCTTTTTTTTTTTTTTTTTTTTTTTATTTATTCATA [CACACA_negctrl_site1827],6.85
8,ATATCATTTTCCTGCACACATAAATTTATATAATAT [CACACA_site1048],7.82
9,ATACATATTAACAAGGTGCAAATGGATTTCATAAAA [GTGCAC_site9775],10.7
10,TTGATTATAATTAGTACACACAAAATACATGCGGGG [CACACA_site2277],7.82
11,ATATATATATATGCATGTACATATATTTGTTATATC [XGTACX_site3197],9.3
12,GGTATTTTCACATATAGTACACAAAAATAAAATAAA [XGTACX_site2139],7.79
13,ATAATTGTTTAAAGGTGTACAATACATATATTTTAA [XGTACX_site3648],6.91
14,TTTTATTCCTTCTTTGCACACGTTTAAAAATATATA [CACACA_site2899],8.04
15,TATAACTTTTTTATTACACACCTATGCAATATTATA [CACACA_site6570],7
16,AATTATATGAAATAAACACACATATGCAATATTGCA [CACACA_site6988],6.98
17,TATATTACAAAAAGTACACACATAAATAAATACATA [CACACA_site975],7.17
18,TAATATATTTATAGAGCATGCAACGTAATATTATTA [TGCATGCA_site863],7.12
19,AAACCCTATTCAATGCAATAATTTTATAATTTTTTT [TGCATGCA_negctrl_site434],6.91
20,CATACAATAAATATGGTGCATTTTATGTAACCGTTT [GTGCAC_site9420],10.4
21,GAAAGGAAAAGTTGAACACACAAAGTAAACTATAAG [CACACA_site3535],6.7
22,TGAGCACAAATACAGGTGCATATAAAATATATGACG,10.5
23,CAATATTTGTTATGGGTGCAAACCGCATATATATAA [GTGCAC_site9543],11

row,Sequence,gcPBM binding intensity (ln)
1,TATTTATTGTGACACTTTTATTATTTTATGATAAAA [CACACA_negctrl_site37],6.97
2,ATATTTAACAGGTTAAAAATATAAACAAATAAATAA [CACACA_negctrl_site907],6.85
3,CTATTTTATATGTGCACACATATACACCCACAAATA [CACACA_site1131],9.31
4,ACATATATATATTTATATATATATATATATATGTGA [CACACA_negctrl_site613],7.44
5,ATAATATATGTATGTATGCACTTTTATTATTTTTTT,8.01
6,AAATATTACATTTGTTAAATAATATGTTATACATAA [XGTACX_negctrl_site484],6.96
7,CATCATCTTTTAAAGGTGCATAATAATATTGTTAAT,11.1
8,GTGTATTTGGTGCGCACACACATGCAAAAAGAAATA [CACACA_site4768],11.6
9,ATCATAAATTATTATACACACAATACGTGACCTATT [CACACA_site1906],7.06
10,CAAAAGGATATGCACACACACACACGGATATTTATA [CACACA_site7099],7.41
11,TTCTTTTTAATGTCGGTGCAACTCCATAAAAACAAA [GTGCAC_site9488],10.8
12,TACATATTGATATATACACACAAAAAAATAAATTCT [CACACA_site6198],7
13,AATATATGTAAATGGACACACACATATATATATATA [CACACA_site9220],9.61
14,AAAGAAATATATACAAAAATATGAACAATTTATTAT [XGTACX_negctrl_site78],6.81
15,TATTAACTCAATAGCGCACACTTTTAATATTTTATA [CACACA_site4973],7.33
16,TACAAATATATATGCACACACATATCTGTATATGTG [CACACA_site5663],7.66
17,TACATACATATATTATGTACATATTTTATTTTTATT [XGTACX_site1642],7.08
18,AAAAAAAAAAAAGATACACACAAAAATGGATATATA [CACACA_site7069],6.77
19,TAAAATTTAAAATATACACACAAAAAGTTATTACAA [CACACA_site4080],6.93
20,TTTTTTTGTTTTGTTTTTTTTTTTTTTTTTTTTTTG [CACACA_negctrl_site570],6.76
21,TTGTTCATATTTTTTATTGTGTTAATATTTATAAAA [GTGCAC_negctrl_site423],7.28
22,TTTTTGTTATTTTTAGTGCACATTTAAGGGTGTATT,10.4
